Measured values: PubChem BioAssay (NCI)
Compounds without any hit were thinned out: in the full panel of roughly 79,000, 15% have a hit. The source made the active and inactive calls. Cut-off read from the data, not from the text of the source: active = growth inhibition above about 70%; inactive = the rest.

Experiments:
[1] = NCI Yeast Anticancer Drug Screen. Data for the rad50 strain (AID 155);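 note: 0% = growth of vehicle-only cultures of the same strain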; details: S. cerevisiae rad50 strain growth inhibition, active compounds read high
How it was run: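 DNA repair mutant yeast, compound exposure, growth read-out; inhibition is taken relative to vehicle.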

[2] = NCI Yeast Anticancer Drug Screen. Data for the mec2-1 strain (AID 157); details: S. cerevisiae mec2-1 strain, active compounds read high
How it was run: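 Test agents were screened against the mec2-1 yeast strain, with defined DNA repair or cell cycle alteration. Growth was scored as inhibition against vehicle-only controls.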

[3] = NCI Yeast Anticancer Drug Screen. Data for the sgs1 mgt1 strain (AID 161);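 note: 0% = growth of cultures given vehicle only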; details: S. cerevisiae sgs1 mgt1 strain, active compounds read high
How it was run: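 Read-out: growth inhibition vs vehicle controls. Cells: mutant yeast strain deficient in DNA damage repair.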

[4] = NCI Yeast Anticancer Drug Screen. Data for the cln2 rad14 strain (AID 165);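 note: 0% = growth equal to vehicle treated cultures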; details: S. cerevisiae cln2 rad14 strain, active compounds read high
How it was run: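 Growth of compound-exposed yeast (cln2 rad14 genotype) measured and expressed as inhibition relative to vehicle.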

[5] = NCI Yeast Anticancer Drug Screen. Data for the bub3 strain (AID 167); details: S. cerevisiae bub3 mutant strain, active compounds read high
How it was run: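 In this screen, a yeast mutant lacking normal mitotic checkpoint function is challenged with compound. Relative growth versus vehicle gives the inhibition value.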

[6] = NCI Yeast Anticancer Drug Screen. Data for the mlh1 rad18 strain (AID 175); details: S. cerevisiae mlh1 rad18 strain growth inhibition, active compounds read high
How it was run: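 In this whole-cell yeast screen, a strain with altered DNA damage repair is challenged with compound, and its growth is measured against matched vehicle-treated controls.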

[7] = at 5.0 µM (retest, dose inferred, filed as 0.5)
[8] = at 50.0 µM (retest, dose inferred, filed as 5.0)

Measured: growth inhibition

CC(=O)OC(c1ccc(Cl)cc1)c1ccc(Cl)cc1
inactive: [1]; [7] -43% | [1]; [8] 1% | [1]; at 50.0 µM 16.5% | [2]; [7] -11% | [2]; [8] -8% | [2]; at 50.0 µM -2% | [3]; [7] -7% | [3]; [8] 20% | [3]; at 50.0 µM 18.8% | [4]; [7] -17% | [4]; [8] 4% | [4]; at 50.0 µM 8.85% | [5]; [7] 2% | [5]; [8] 0% | [5]; at 50.0 µM 0.2% | [6]; [7] -22% | [6]; [8] 16% | [6]; at 50.0 µM 18.9%

Cn1c2c(c3ccccc31)CCN(CCN1CCN(c3cccc(Cl)c3)CC1)C2=O
active: [1]; at 50.0 µM 88.8% | [2]; at 50.0 µM 85.1% | [3]; at 50.0 µM 87.8% | [4]; at 50.0 µM 91.3% | [5]; at 50.0 µM 87.8% | [6]; at 50.0 µM 80.6%
inactive: [1]; [7] 34% | [1]; [8] 34% | [2]; [7] 7% | [2]; [8] 7% | [3]; [7] 1% | [3]; [8] 1% | [4]; [7] 15% | [4]; [8] 15% | [5]; [7] -17% | [5]; [8] -17% | [6]; [7] 10% | [6]; [8] 10%

CC(C)(C)C1=CC(=CC=C2C=CN(CCO)C=C2)C=C(C(C)(C)C)C1=O
inactive: [1]; [7] -2% | [1]; at 50.0 µM 29.1% | [2]; [7] 0% | [2]; [8] 28% | [2]; at 50.0 µM 35.5% | [3]; [7] -3% | [3]; [8] 51% | [3]; at 50.0 µM 24.6% | [4]; [7] 0% | [4]; [8] 60% | [4]; at 50.0 µM 31.8% | [5]; [7] -5% | [5]; [8] 28% | [5]; at 50.0 µM 31.6% | [6]; [7] -6%
active: [1]; [8] 98% | [6]; [8] 73% | [6]; at 50.0 µM 97%

COc1ccccc1NC(=O)CC(=O)N1N=C(C)C(N=Nc2ccc(I)cc2)C1=O (stereo not given)
active: [1]; at 50.0 µM 93% | [3]; at 50.0 µM 83.1% | [6]; at 50.0 µM 85.6%
inactive: [1]; [7] 5% | [1]; [8] 36% | [2]; [7] 6% | [2]; [8] 30% | [2]; at 50.0 µM 11.1% | [3]; [7] 6% | [3]; [8] 28% | [4]; [7] 2% | [4]; [8] 20% | [4]; at 50.0 µM -39.5% | [5]; [7] 5% | [5]; [8] 41% | [5]; at 50.0 µM 33% | [6]; [7] 2% | [6]; [8] 41%

Cc1c(-c2ccccc2)ccnc1/C=N/NC(=S)NCCc1ccccc1
inactive: [1]; [7] 49% | [2]; [7] 52% | [3]; [7] 52% | [4]; [7] 42% | [4]; at 50.0 µM 70% | [5]; [7] 55% | [6]; [7] 49%
active: [1]; [8] 77% | [1]; at 50.0 µM 76.3% | [2]; [8] 85% | [2]; at 50.0 µM 76.3% | [3]; [8] 83% | [3]; at 50.0 µM 75.5% | [4]; [8] 80% | [5]; [8] 84% | [5]; at 50.0 µM 77.7% | [6]; [8] 80% | [6]; at 50.0 µM 74%

Cc1oc2c(c1C(=O)c1ccccc1)C(=O)c1ccccc1C2=O
active: [1]; [8] 99% | [1]; at 50.0 µM 88.2% | [2]; [8] 99% | [2]; at 50.0 µM 92.7% | [3]; [8] 99% | [3]; at 50.0 µM 93.2% | [4]; [8] 98% | [4]; at 50.0 µM 92.8% | [5]; [8] 99% | [5]; at 50.0 µM 91.7% | [6]; [8] 99% | [6]; at 50.0 µM 82%
inactive: [1]; [7] 33% | [2]; [7] 19% | [3]; [7] 31% | [4]; [7] 22% | [5]; [7] 39% | [6]; [7] 25%

S=C(Nc1cc(Cl)c(Cl)cc1Cl)SCc1ccccc1
inactive: [1]; [7] 14% | [2]; [7] 8% | [3]; [7] 30% | [4]; [7] 12% | [5]; [7] 39% | [6]; [7] 55%
active: [1]; [8] 97% | [1]; at 50.0 µM 98.7% | [2]; [8] 99% | [2]; at 50.0 µM 99.3% | [3]; [8] 99% | [3]; at 50.0 µM 99.2% | [4]; [8] 98% | [4]; at 50.0 µM 97.8% | [5]; [8] 99% | [5]; at 50.0 µM 99.2% | [6]; [8] 99% | [6]; at 50.0 µM 99%

Cc1cc(Br)ccc1NC(=O)/C=C/C(=O)O
inactive: [1]; [7] -23% | [1]; [8] -36% | [1]; at 50.0 µM 0.1% | [2]; [7] -24% | [2]; [8] -5% | [2]; at 50.0 µM 4.25% | [3]; [7] -17% | [3]; [8] -4% | [3]; at 50.0 µM 17.4% | [4]; [7] 10% | [4]; [8] 22% | [4]; at 50.0 µM 7.15% | [5]; [7] -4% | [5]; [8] -13% | [5]; at 50.0 µM 20.2% | [6]; [7] 0% | [6]; [8] -16% | [6]; at 50.0 µM 1.25%

O=C(N/C(=C\c1ccc(Cl)cc1)c1nc2ccccc2s1)c1ccccc1
active: [1]; [8] 95% | [1]; at 50.0 µM 98.3% | [2]; [8] 97% | [2]; at 50.0 µM 98.1% | [3]; [8] 97% | [3]; at 50.0 µM 98.8% | [4]; [8] 96% | [4]; at 50.0 µM 98% | [5]; [8] 97% | [5]; at 50.0 µM 96.7% | [6]; [8] 95% | [6]; at 50.0 µM 97.8%
inactive: [1]; [7] 34% | [2]; [7] 32% | [3]; [7] 54% | [4]; [7] 15% | [5]; [7] 30% | [6]; [7] 28%

COc1cc(C(Sc2ccccc2C(=O)O)Sc2ccccc2C(=O)O)ccc1O
active: [1]; [8] 91% | [1]; at 50.0 µM 95.5% | [2]; [8] 88% | [2]; at 50.0 µM 95.6% | [3]; [8] 94% | [3]; at 50.0 µM 97.4% | [4]; [8] 93% | [4]; at 50.0 µM 81.6% | [5]; [8] 97% | [5]; at 50.0 µM 87.9% | [6]; [8] 95% | [6]; at 50.0 µM 98.5%
inactive: [1]; [7] 9% | [2]; [7] 12% | [3]; [7] 21% | [4]; [7] 8% | [5]; [7] 12% | [6]; [7] 14%
